The supplement of paper PMC8975748
Structures can show the parent of a compound that is named as a salt.

tested on: Saccharomyces cerevisiae BY4741 SeMeCo community; assay: z-score of subpopulation abundance vs DMSO median, subpopulation auxotrophic for LM; higher = larger share of this subpopulation than in DMSO controls; settings: 10 µM; 24 h; SM minimal medium; subpopulation (auxotrophy): LM
Description: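 Fluorescent four-plasmid SeMeCo (self-establishing metabolically cooperating S. cerevisiae BY4741 community; plasmids pH-mRuby2, pL-mWasabi, pU-eCFP, pM-TagRFP657) was grown 24 h in minimal SM medium with each Selleck FDA-approved drug at 10 µM in 384-well plates. Cells were fixed and imaged by high-content confocal microscopy. For each auxotrophic subpopulation (and the prototroph), a z-score gives the deviation from the DMSO vehicle-control population median.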

| SMILES | z-score of subpopulation abundance |
| --- | --- |
| CC(=O)NC[C@H]1CN(c2ccc(N3CCOCC3)c(F)c2)C(=O)O1 [Linezolid] | 0.19 |
| COc1ccc2[nH]c([S@@+]([O-])Cc3ncc(C)c(OC)c3C)nc2c1 [NEXIUM (esomeprazole magnesium)] | 0.3 |
| O=C1CCc2ccc(OCCCCN3CCN(c4cccc(Cl)c4Cl)CC3)cc2N1 [Aripiprazole] | 1.05 |
| CC[C@@H]1/C=C(\C)C[C@H](C)C[C@H](OC)[C@H]2O[C@@](O)(C(=O)C(=O)N3CCCC[C@H]3C(=O)O[C@H](/C(C)=C/[C@@H]3CC[C@H](Cl)[C@H](OC)C3)[C@H](C)[C@@H](O)CC1=O)[C@H](C)C[C@@H]2OC [Pimecrolimus] | 4.26 |
| CNCCCN1c2ccccc2CCc2ccccc21 [Desipramine Hydrochloride] | 0.26 |
| C/C=C1\[C@H]2C=C(C)C[C@]1(N)c1ccc(=O)[nH]c1C2 [(-)-Huperzine A (HupA)] | -0.7 |
| CC1(C)S[C@@H]2[C@H](NC(=O)Cc3ccccc3)C(=O)N2[C@H]1C(=O)O [Benzylpenicillin potassium] | 0.02 |
| CC(C)[N+](C)(CCOC(=O)C1c2ccccc2Oc2ccccc21)C(C)C [Propantheline bromide] | -0.04 |
| NNc1nncc2ccccc12 [Hydralazine HCl] | -0.56 |
| CCOC(=O)c1ccc(N)cc1 [Benzocaine] | 0.32 |
| O=C1c2cccc3c2[C@H](CCC3)CN1[C@@H]1CN2CCC1CC2 [Palonosetron] | -0.55 |
| CC[N+](C)(C)c1cccc(O)c1 [Edrophonium chloride] | -0.05 |
| CC1=C(C(=O)O)N2C(=O)[C@@H](NC(=O)[C@H](N)c3ccccc3)[C@H]2SC1 [Cephalexin] | 0.35 |
| C[C@]1(Cn2ccnn2)[C@H](C(=O)O)N2C(=O)C[C@H]2S1(=O)=O [Tazobactam] | -0.39 |
| CC(=O)[C@H]1CC[C@H]2[C@@H]3CCC4=CC(=O)CC[C@]4(C)[C@H]3CC[C@]12C [Progesterone] | -0.71 |
| Cc1nccn1CC1CCc2c(c3ccccc3n2C)C1=O (stereo not given) [Ondansetron Hydrochloride Dihydrate] | -0.17 |
| c1ccc2[nH]c(-c3cscn3)nc2c1 [Thiabendazole] | 0.06 |
| N[C@@H](C(=O)N[C@@H]1C(=O)N2C(C(=O)O)=C(Cl)CS[C@H]12)c1ccccc1 [Cefaclor] | 0.52 |
| Cc1ccc(Cl)c(Nc2ccccc2C(=O)O)c1Cl [Meclofenamate Sodium] | -0.57 |
| CCc1cc(C(N)=S)ccn1 [Ethionamide] | 0.32 |

| SMILES | z-score of subpopulation abundance |
| --- | --- |
| COc1ccc(Cc2cnc(N)nc2N)cc1OC [Diaveridine] | -0.01 |
| COc1cccc2c1C(=O)c1c(O)c3c(c(O)c1C2=O)C[C@@](O)(C(=O)CO)C[C@@H]3O[C@H]1C[C@H](N)[C@H](O[C@@H]2CCCCO2)[C@H](C)O1 [Pirarubicin] | -3.84 |
| Cc1cccc(C)c1OCC(C)N (stereo not given) [Mexiletine HCl] | -0.69 |
| CN(Cc1cnc2nc(N)nc(N)c2n1)c1ccc(C(=O)N[C@@H](CCC(=O)O)C(=O)O)cc1 [Methotrexate] | 1.07 |
| NC[C@H]1O[C@H](O[C@H]2[C@H](O)[C@@H](O[C@H]3O[C@H](CO)[C@@H](O)[C@H](N)[C@H]3O)[C@H](N)C[C@@H]2N)[C@H](N)C[C@@H]1O [Tobramycin] | -0.17 |
| CCC(C)(C)c1ccc(CC(C)CN2C[C@@H](C)O[C@@H](C)C2)cc1 (stereo not given in full) [Amorolfine HCl] | -0.63 |
| Nc1c2c(nc3ccccc13)CCCC2 [Tacrine hydrochloride hydrate] | 0.08 |
| O=c1ccc2cc(O)c(O)cc2o1 [Esculetin] | 3.28 |
| Nc1ccc(S(=O)(=O)Nc2ccccn2)cc1 [Sulfapyridine] | -0.18 |
| CC(C)N1CCN(c2ccc(OCC3COC(Cn4cncn4)(c4ccc(Cl)cc4Cl)O3)cc2)CC1 (stereo not given) [Terconazole] | -0.49 |
| CC(C(=O)O)c1cccc(C(=O)c2ccccc2)c1 (stereo not given) [Ketoprofen] | 1.24 |
| COc1cc(/C=C/C(=O)N2CCN(CC(=O)N3CCCC3)CC2)cc(OC)c1OC [Cinepazide maleate] | -1.06 |
| COc1c(N2C[C@@H]3CCCN[C@@H]3C2)c(F)cc2c(=O)c(C(=O)O)cn(C3CC3)c12 [Moxifloxacin HCl] | 2.74 |
| O=C(O)CCC(=O)c1ccc(-c2ccccc2)cc1 [Fenbufen] | 0.1 |
| CCN(CC)CCNC(=O)c1cc(S(C)(=O)=O)ccc1OC [Tiapride Hydrochloride] | 0.55 |
| Nc1nc2ccc(OC(F)(F)F)cc2s1 [Riluzole] | 0.35 |
| CC1CCc2c(N3CCC(O)CC3)c(F)cc3c(=O)c(C(=O)O)cn1c23 (stereo not given) [Nadifloxacin] | 0.06 |
| CCCCN(CCCC)CC(O)c1cc(Cl)cc2c1-c1ccc(Cl)cc1/C2=C/c1ccc(Cl)cc1 (stereo not given) [Lumefantrine] | -0.24 |
| CC[C@H](C)C[C@H](C)CCCCCCCCC(=O)N[C@H]1C[C@@H](O)[C@@H](NCCN)NC(=O)[C@@H]2[C@@H](O)CCN2C(=O)[C@H]([C@H](O)CCN)NC(=O)[C@H]([C@H](O)[C@@H](O)c2ccc(O)cc2)NC(=O)[C@@H]2C[C@@H](O)CN2C(=O)[C@H]([C@@H](C)O)NC1=O [Caspofungin Acetate] | 1.23 |
| CC1=C(C(=O)OCCN(Cc2ccccc2)c2ccccc2)C(c2cccc([N+](=O)[O-])c2)C(P2(=O)OCC(C)(C)CO2)=C(C)N1 (stereo not given) [Efonidipine] | 2.26 |
